In PubChem BioAssay AID1347131 (National Center for Advancing Translational Sciences (NCATS), 2019):
Screen size: about 410,000 compounds; about 2,000 (0.49%) were called active. About 8% were inconclusive and are not listed. This is one part of a sample in which actives are shown more often than they occur. Calls follow the shape of the full dose curve; tested in HEK293 reporter line.

Assay: qHTS Assay for Foot and Mouth Disease Virus Antivirals: Primary Screen against the MLPCN compound library; also: nearly all actives have a fitted effect of over 55% in size
Settings: FMDV antiviral cell-based qHTS; series mostly up to 57.9 µM; activity, negative = inhibition: at the top concentration
Potency is read from the fitted curve at half-maximal effect.

| Structure (SMILES) | activity, negative = inhibition | Potency |
| --- | --- | --- |
| O=C(Nc1cccc(-c2ccc(N3CCCCC3)nn2)c1)C(F)(F)F | – | 14.1 µM (active) |
| O=C1CC(c2ccco2)CC(O)=C1C=NCCN1CCN(C(=O)Nc2ccc(Cl)cc2)CC1 (stereo not given) | -33.6% (inactive) | – |
| O=S(=O)(c1ccc(Cl)cc1)N1CCc2ccccc21 | -35.5% (inactive) | – |
| CCN(CC)CCN(C(=O)c1ccc2c(c1)CCCC2)c1nc2ccc(C)cc2s1 | -7.69% (inactive) | – |
| CC(C)C(=O)N1CCN(c2nc(-c3ccccc3)c3c(c2C#N)CCCC3)CC1 | – | 22.4 µM (active) |
| O=C(/C=C\Nc1ccccn1)c1ccccc1 | – | 10 µM (active) |
| N#CC1=C(N)Nc2nc3ccccc3n2C1c1ccc(F)cc1 (stereo not given) | -40.9% (inactive) | – |
| COc1ccc(Oc2ncc3nc(-c4ccccc4)c(=O)n(CCC#N)c3n2)cc1 | -39% (inactive) | – |
| COc1cccc(C(=O)Nc2cccc(-c3nnc(-c4ccccc4)o3)c2)c1 | -69.2% (inactive) | – |
| CC(C)(C)c1ccc(C(=O)Nc2nnc(SCC(=O)NCC3CCCO3)s2)cc1 (stereo not given) | – | 14.1 µM (active) |
| Cc1ccc(-c2nc(CS(=O)CC(=O)N3CCN(c4ccc(F)cc4)CC3)c(C)o2)cc1 (stereo not given) | -31.4% (inactive) | – |
| Cc1ccccc1C(=O)N1CCC(C(=O)Nc2cc(C(F)(F)F)ccc2N2CCCC2)CC1 | -33.6% (inactive) | – |
| O=C(NCCCCc1ccccc1)NC[C@@H]1CC[C@@H](Cc2ccc(-c3ccccc3)cc2)O1 | -31.2% (inactive) | – |
| CC(C)Oc1ccc(C(=O)Nc2ccc3oc(-c4ccncc4)nc3c2)cc1 | -28.6% (inactive) | – |
| CCOC(=O)[C@H]1[C@H]2COc3ccccc3[C@@H]2N2C(=O)c3ccc(Cl)cc3NC(=O)[C@@]12C | -37.3% (inactive) | – |
| COc1ccc(CN2CCNC(=O)C2CC(=O)N(C)Cc2ccno2)c(F)c1 (stereo not given) | -25.3% (inactive) | – |
| CCC(C)n1c(S(=O)(=O)O)nc2ccccc21 (stereo not given) | -41.2% (inactive) | – |
| Cc1nnsc1C(=O)N/N=C/c1ccc2ccccc2c1O | -41.2% (inactive) | – |
| Cc1ccc(C(=O)O/N=C(\N)Cc2ccc([N+](=O)[O-])cc2)c(Cl)c1 | -38.9% (inactive) | – |
| O=C(O)c1ccnc(Cl)c1 | -30.7% (inactive) | – |
| Cc1ccccc1-c1cnc2c(c1)C(=O)N([C@@H](C)CO)C[C@@H](C)[C@H](CN(C)Cc1ccccc1F)O2 | -11.7% (inactive) | – |
| O=C(CCS(=O)(=O)c1ccc(Br)cc1)N1CCN(c2ccccc2F)CC1 | -41.8% (inactive) | – |
| COC(=O)c1[nH]c2ccccc2c1NC(=O)CN1CCN(c2cccc(OC)c2)C(C)C1 (stereo not given) | – | 28.2 µM (active) |
| Cc1ccc(CC2CC(=O)N(Cc3ccco3)C2=O)cc1 (stereo not given) | -35.1% (inactive) | – |
| C=C(C)C(=O)N1CC2(CC(c3cccc(NC(=O)COc4ccc(Cl)cc4)c3)=NO2)C[C@@H]1C(N)=O (stereo not given in full) | -30.8% (inactive) | – |
| O=C(Nc1ccc(N2CCN(c3ccc(C(F)(F)F)cn3)CC2)nc1)c1cccs1 | -22% (inactive) | – |
| Cn1c(=O)[nH]c(=O)c2c1nc(N1CCCCC1)n2CCOc1ccccc1 | -35.2% (inactive) | – |
| CCc1nnc(NC(=O)CSc2nc(-c3ccccc3)cc(-c3ccc(F)cc3)c2C#N)s1 | 135% (inactive) | – |
| CN(C)c1cccc(F)c1C(=O)NC(=O)Nc1ccc(Cl)cc1 | -36.3% (inactive) | – |
| CN1CCN(NC(=O)Nc2cc(Cl)cc(Cl)c2)CC1 | -36.1% (inactive) | – |
